Measurements from PubChem BioAssay (NCATS).
Records with an inconclusive call do not appear. The source made the active and inactive calls. Unless noted, calls come from the whole dose curve; as a rule, active = well fitted curve in the direction sought with a large enough effect; inconclusive = small, poorly fitted or top-dose-only effect, or another doubt; inactive = no such curve, though single readings can be large; an effect the other way counts as inactive or inconclusive.

Assays:
[1] = Cell Viability - BJ (AID 421; calls by dose curve;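 note: potency is the fitted concentration of half-maximal effect; cells exposed to compound for 40 hours at 37 °C before readout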); conditions: BJ fibroblast viability, qHTS
Outline: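 Cytotoxicity in human BJ foreskin fibroblasts is scored as loss of cellular ATP after a 40-hour exposure, measured by luciferase luminescence. Controls are DMSO and 100 uM tamoxifen.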

[2] = Cell Viability - Jurkat (AID 426;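 active = dose-dependent loss of cell ATP signal giving a full or clear fitted curve, ranked by lower potency value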;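 note: potency is the fitted concentration of half-maximal effect; cells exposed to compound for 40 hours at 37 °C before ATP read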); conditions: qHTS
Outline: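 Seed 5000 Jurkat E6-1 cells/well; add compound; incubate 40 hr at 37 °C; add CellTiter-Glo; wait 20 min at room temperature; read luminescence. Fit concentration-response with Hill equation for AC50.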

[3] = Cell Viability - Hek293 (AID 427;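 active = compounds whose dose-response curve shows a full or clear partial loss of cell viability, called from curve shape rather than a numeric limit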;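 note: potency is the fitted concentration of half-maximal effect; cells exposed to compound for 40 hours at 37 °C before reading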); conditions: qHTS
Outline: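 qHTS, human embryonic kidney (adenovirus-transformed) cells; 40 hr cpd, 37 °C; CellTiter-Glo ATP luminescence. Norm: DMSO = 0, 100 uM tamoxifen = 100% inhibition. Hill-fit AC50.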

[4] = Cell Viability - HepG2 (AID 433; calls by dose curve;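 note: potency is the fitted concentration of half-maximal effect; potency for ATP loss meaning cytotoxicity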); conditions: qHTS
Outline: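 Cytotoxicity is scored as loss of intracellular ATP in HepG2 cells exposed to compounds for 40 h. Concentration-response curves, normalized to DMSO and 100 uM tamoxifen, give AC50 values.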

[5] = Cell Viability - MRC5 (AID 434; calls by dose curve;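 note: potency is the fitted concentration of half-maximal effect; cells exposed to compound for 40 hours at 37 °C; potency reflects cytotoxicity seen as loss of intracellular ATP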); conditions: MRC5 lung fibroblast viability, qHTS
Outline: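 qHTS cytotoxicity in human lung fibroblast MRC5 cells; 40 hr treatment, 37 °C; cellular ATP by luciferase luminescence; DMSO = 0%, 100 uM tamoxifen = 100% inhibition; Hill-fit AC50.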

[6] = Cell Viability - SK-N-SH (AID 435; calls by dose curve;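 note: potency is the fitted concentration of half-maximal effect; compound exposure lasted 40 h at 37 °C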); conditions: SK-N-SH neuroblastoma cell viability qHTS
Outline: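 Cells seeded at 1500 per well and incubated 5 hr at 37 °C. Compound added, then 40 hr at 37 °C. CellTiter-Glo added, 20 min at room temperature, luminescence read.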

[7] = Cell Viability - HUV-EC-C (AID 542); conditions: HUV-EC-C endothelial cell viability, qHTS; series mostly up to 92.2 µM; note: % is set by controls: 0 for no effect and ±100 for the full control effect; nearly all actives have a fitted effect of over 35% in size
Outline: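 Decrease in cellular ATP, quantified by luciferase luminescence, reflects toxicity in normal human vascular endothelial HUV-EC-C cells given compound for 40 hr in complete culture medium. Values are AC50s from concentration-response curves.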

[8] = Cellular Toxicity (caspase-3) HepG2 (AID 654); conditions: HepG2 caspase-3 activation, luminescence, 0% = DMSO only, 100% = tamoxifen; series mostly up to 92.2 µM;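 note: cells exposed to compound for 16 hours before reading; 0% = DMSO alone and 100% = caspase signal from 100 µM tamoxifen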
Outline: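 qHTS, HepG2, 1500 cells/well, complete medium; cpd 16 h 37 °C; Caspase-Glo 3/7, 20 min RT; lum. Norm: DMSO vs 100 uM tamoxifen; AC50 Hill fit.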

[9] = Cellular Toxicity (caspase-3) HUV-EC-C (AID 656); conditions: HUV-EC-C cells, caspase-3 activation (apoptosis), vehicle = 0, 100 µM tamoxifen = 100%; series mostly up to 92.2 µM
Outline: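 Read-out: luminescence proportional to caspase 3/7 activity, measured 20 min after adding Caspase-Glo 3/7 reagent. Cells (HUV-EC-C) had received compound for 16 hr at 37°C. Increases relative to DMSO and 100 uM tamoxifen gave concentration-response AC50 values.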

[10] = Cellular Toxicity (caspase-3) BJ (AID 658); conditions: BJ fibroblasts, luminescence, normalized: DMSO 0%, staurosporine 100%; series mostly up to 91.7 µM
Outline: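 Readout: Caspase-Glo 3/7 luminescence increase in BJ cells after 16 hr treatment at 37 °C. Staurosporine and tamoxifen served as positive controls; AC50 values came from Hill modelling of data normalized to DMSO and 10 uM staurosporine.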

[11] = Cellular Toxicity (caspase-3) Mesangial (AID 660); conditions: mesangial cells, normalized: DMSO 0%, 100 µM tamoxifen 100%; series mostly up to 91.7 µM;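 note: cells exposed to compound for 16 h before the caspase read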
Outline: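 Concentration-response qHTS: compound-induced rise in caspase 3/7 luminescence in human mesangial cells after 16 h, normalized to DMSO and 100 uM tamoxifen controls.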

[12] = Cellular Toxicity (caspase-3) SK-N-SH (AID 661); conditions: SK-N-SH caspase-3 activation, qHTS; series mostly up to 91.7 µM
Outline: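 Caspase 3/7 activation is measured as a luminescence increase from aminoluciferin released by substrate cleavage in SK-N-SH cells after 16 hr compound treatment; values are AC50 from concentration-response curves.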

[13] = Cellular Toxicity (caspase-3) H-4-II-E (AID 663); conditions: H-4-II-E rat hepatoma; Potency: caspase-3 activation; series mostly up to 92.2 µM;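 note: cells exposed to compound for 16 hr before readout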
Outline: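 Apoptosis induction is scored as increased luminescence from caspase 3/7 substrate cleavage in rat hepatoma H-4-II-E cells exposed to compound for 16 hr. Activity is scaled between DMSO and 100 uM tamoxifen.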

[14] = Cellular Toxicity (caspase-3) N2a (AID 665); conditions: N2a cells, luminescence, normalized: DMSO 0%, 10 µM staurosporine 100%; series mostly up to 92.2 µM;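 note: compound exposure lasted 16 h at 37 °C before readout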
Outline: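 Plated mouse neuroblastoma N2a cells received titrated compounds for 16 h in complete medium. Caspase activity was then detected with a peptide-aminoluciferin luminescent reagent.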

[15] = Cell Viability - LYMP1-002 - Assay at 16 hr (AID 948); conditions: LYMP1-002 lymphoblastoid cell viability; series mostly up to 92.2 µM;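 note: 0% = DMSO alone and full effect = 92 µM tetraoctylammonium bromide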
Outline: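 Acute cytotoxicity is scored as a concentration-dependent fall in intracellular ATP in a human lymphoblastoid line (LYMP1-002) after 16 hr compound exposure at 37 C, measured by luciferase luminescence.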

[16] = MultiTox-Fluor Cytotoxicity Assay - LYMP1-003 - Dead Cells (AID 961); conditions: LYMP1-003 lymphoblastoid cells, dead-cell protease fluorescence; series mostly up to 92.2 µM;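 note: cells exposed to compound for 16 h at 37 °C; nearly all actives have a fitted effect of over 70% in size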
Outline: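 LYMP1-003 lymphoblastoid, 2500 cells/well, 5 hr settle then 16 hr cpd at 37 C; MultiTox-Fluor reagent 60 min RT; Ex/Em 485/520 dead-cell signal; norm. DMSO = 0%, 15 uM tetraoctylammonium bromide = 100%; Hill AC50.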

[17] = Cell Viability - LYMP2-023 (AID 975); conditions: LYMP2-023 lymphoblastoid cell viability; series mostly up to 92.2 µM;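 note: cellular ATP measured by luciferase luminescence as viability proxy; cells exposed to compound for 24 hours at 37 °C; plate controls were DMSO only for no effect and 92 µM tetraoctylammonium bromide control for full effect; nearly all actives have a fitted effect of over 55% in size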
Outline: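 Concentration-dependent drop in intracellular ATP measures acute cytotoxicity in a human lymphoblastoid line treated for 24 hours in complete culture medium. AC50 values are taken from Hill-equation fits of qHTS data.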

[18] = Cell Viability - LYMP2-008 (AID 980); conditions: LYMP2-008 lymphoblastoid cell viability, qHTS; series mostly up to 92.2 µM;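 note: cells exposed to compound for 24 h at 37 °C; % is set by controls: 0 for no effect and ±100 for the full control effect; nearly all actives have a fitted effect of over 60% in size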
Outline: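 Acute cytotoxicity is scored as concentration-dependent loss of cellular ATP in a human lymphoblastoid line after 24 hr treatment at 37 C. ATP is quantified by luciferase luminescence.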

[19] = qHTS Assay for Identification of Small Molecule Inducers of Hypoxia Response (AID 2120; active = well fitted curve in the direction sought with a large enough effect in the signal ratio, with a control signal flat, not every such curve was filed as active; the % refers to the signal ratio; note: 0% is about no effect); conditions: hypoxia response reporter cells, beta-lactamase ratio readout; series mostly up to 104 µM
Outline: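 Induction of beta-lactamase reporter activity was measured in CellSensor HRE-bla ME-180 cells after 17 h compound treatment at 37 degrees C, using CCF4 substrate and the 460nm/530nm emission ratio to derive AC50 values.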

[20] = qHTS assay for cell viability of HEK293 cells (AID 743288); conditions: ATP luminescence (CellTiter-Glo), 18 h, hits give low values; note: % is set by controls: 0 for no effect and ±100 for the full control effect; nearly all actives have a fitted effect of over 50% in size
Outline: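 The Tox21 protocol used parental HEK293 cells treated for 18 h at 37 C with compounds delivered by pintool; ATP-coupled luminescence after 30 min at room temperature gave viability.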

O=C(O)C(Cl)(Cl)Br
inactive: Potency [1] > 92 µM | Potency [2] > 92 µM | Potency [3] > 92 µM | Potency [4] > 92 µM | Potency [5] > 92 µM | Potency [6] > 92 µM | Potency [7] | outcome [8] | outcome [9] | outcome [10] | outcome [11] | Potency [12] | Potency [13] | outcome [14] | outcome [15] | Potency [16] | Potency [17] | Potency [18] | Potency [19] | max response [20] 5.15%

CCCCCC[N+](=O)[O-]
inactive: Potency [1] > 92 µM | Potency [2] > 92 µM | Potency [3] > 92 µM | Potency [4] > 92 µM | Potency [5] > 92 µM | Potency [6] > 92 µM | Potency [7] | outcome [8] | outcome [9] | outcome [10] | outcome [11] | Potency [12] | Potency [13] | outcome [14] | outcome [15] | Potency [16] | Potency [17] | Potency [18] | Potency [19] | max response [20] 7.41%

Oc1cccc(Cl)c1
inactive: Potency [1] > 92 µM | Potency [2] > 92 µM | Potency [3] > 92 µM | Potency [4] > 92 µM | Potency [5] > 92 µM | Potency [6] > 92 µM | Potency [7] | outcome [8] | outcome [9] | outcome [10] | outcome [11] | Potency [12] | Potency [13] | outcome [14] | outcome [15] | Potency [16] | Potency [17] | Potency [18] | Potency [19] | max response [20] 0.616%

OCC(Cl)CCl (stereo not given)
inactive: Potency [1] > 92 µM | Potency [2] > 92 µM | Potency [3] > 92 µM | Potency [4] > 92 µM | Potency [5] > 92 µM | Potency [6] > 92 µM | Potency [7] | outcome [8] | outcome [9] | outcome [10] | outcome [11] | Potency [12] | Potency [13] | outcome [14] | outcome [15] | Potency [16] | Potency [17] | Potency [18] | Potency [19] | max response [20] -6.78%

[O-][Cl+2]([O-])O
inactive: Potency [1] > 92 µM | Potency [2] > 92 µM | Potency [3] > 92 µM | Potency [4] > 92 µM | Potency [5] > 92 µM | Potency [6] > 92 µM | Potency [7] | outcome [8] | outcome [9] | outcome [10] | outcome [11] | Potency [12] | Potency [13] | outcome [14] | outcome [15] | Potency [16] | Potency [17] | Potency [18] | Potency [19] | max response [20] -5.12%

CC(=O)NNc1ccccc1
inactive: Potency [1] > 92 µM | Potency [2] > 92 µM | Potency [3] > 92 µM | Potency [4] > 92 µM | Potency [5] > 92 µM | Potency [6] > 92 µM | Potency [7] | outcome [8] | outcome [9] | outcome [10] | outcome [11] | Potency [12] | Potency [13] | outcome [14] | outcome [15] | Potency [16] | Potency [17] | Potency [18] | Potency [19] | max response [20] 2.18%

ClCc1ccccc1
inactive: Potency [1] > 92 µM | Potency [2] > 92 µM | Potency [3] > 92 µM | Potency [4] > 92 µM | Potency [5] > 92 µM | Potency [6] > 92 µM | Potency [7] | outcome [8] | outcome [9] | outcome [10] | outcome [11] | Potency [12] | Potency [13] | outcome [14] | outcome [15] | Potency [16] | Potency [17] | Potency [18] | Potency [19] | max response [20] -10.4%

ClC(Cl)c1ccccc1
inactive: Potency [1] > 92 µM | Potency [2] > 92 µM | Potency [3] > 92 µM | Potency [4] > 92 µM | Potency [5] > 92 µM | Potency [6] > 92 µM | Potency [7] | outcome [8] | outcome [9] | outcome [10] | outcome [11] | Potency [12] | Potency [13] | outcome [14] | outcome [15] | Potency [16] | Potency [17] | Potency [18] | Potency [19] | max response [20] -9.22%

Cc1ccc(N)cc1Cl
inactive: Potency [1] > 92 µM | Potency [2] > 92 µM | Potency [3] > 92 µM | Potency [4] > 92 µM | Potency [5] > 92 µM | Potency [6] > 92 µM | Potency [7] | outcome [8] | outcome [9] | outcome [10] | outcome [11] | Potency [12] | Potency [13] | outcome [14] | outcome [15] | Potency [16] | Potency [17] | Potency [18] | Potency [19] | max response [20] -1.75%

Clc1ccccc1
inactive: Potency [1] > 92 µM | Potency [2] > 92 µM | Potency [3] > 92 µM | Potency [4] > 92 µM | Potency [5] > 92 µM | Potency [6] > 92 µM | Potency [7] | outcome [8] | outcome [9] | outcome [10] | outcome [11] | Potency [12] | Potency [13] | outcome [14] | outcome [15] | Potency [16] | Potency [17] | Potency [18] | Potency [19] | max response [20] 10.9%

CC(C)CC(C)N (stereo not given)
inactive: Potency [1] > 92 µM | Potency [2] > 92 µM | Potency [3] > 92 µM | Potency [4] > 92 µM | Potency [5] > 92 µM | Potency [6] > 92 µM | Potency [7] | outcome [8] | outcome [9] | outcome [10] | outcome [11] | Potency [12] | Potency [13] | outcome [14] | outcome [15] | Potency [16] | Potency [17] | Potency [18] | Potency [19] | max response [20] 1.65%
